# Bioassay records (PubChem)
# DT40 TDP1 CPT: qHTS for Inhibitors of human tyrosyl-DNA phosphodiesterase 1 (TDP1): qHTS in cells in presence of CPT | chicken DT40 Tdp1-/-;hTDP1 cells + 20 nM CPT, ATP luminescence, 48 h | AID 686979, 2013 | Potency, µM (series often up to 46.2 µM), for inactives: at the top dose activity change, negative = growth inhibition, hits mostly inhibitors | actives 12% (n = 420,000); also: potency is read from the fitted curve at half-maximal effect; % is scaled to controls: 0 for no effect and ±100 for the full control effect; nearly all actives have a fitted effect of over 55% in size
#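 Chicken DT40 Tdp1-/- cells complemented with human TDP1, 400 cells/well, exposed to compounds plus 20 nM camptothecin for at least 48 h at 37 C; viability read as ATP content by CellTiter-Glo luminescence.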
# IL1B secr inh: qHTS for Inhibitors of Inflammasome Signaling: IL-1-beta AlphaLISA Primary Screen | THP-1 LPS/ATP IL-1B secretion, AlphaLISA, 16 h; hits give low values | activity change, % at 57.5 µM | actives 4.7% (n = 360,000); in the data active = activity change below about -50%; inconclusive = mostly about -30% to -49%; also: % is scaled to controls: 0 for no effect and ±100 for the full control effect
#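 Secreted IL-1B measured by AlphaLISA bead assay after 16 h compound exposure of THP-1 cells; compounds (final up to 57.5 uM) added 1 h before LPS (250 ng/mL) and ATP (1.25 mM) stimulation; lower signal means less secretion.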
# HepG2 viability: qHTS for Inhibitors of TGF-b: Cytotox Counterscreen. actives 0.76% (n = 410,000). Potency, µM (titrated, usually from 46.1 µM), for the others: at the highest dose activity change, negative = cytotoxicity, most hits filed as cytotoxic. HepG2 CAGA-GFP viability, ATP luminescence, 18 h; also: potency is read from the fitted curve at half-maximal effect
#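 CellTiter-Glo luminescence gave cytotoxicity after 18 hours at 37 degrees C. The cells were HepG2 CAGA-GFP in 1% FBS DMEM, stimulated with 500 pg/mL TGF-beta after compound addition. %Activity was normalised to no-cell wells (complete cell-killing) and DMSO (no toxicity), and curves were fitted and classified.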
# DT40 TDP1 no CPT: qHTS for Inhibitors of human tyrosyl-DNA phosphodiesterase 1 (TDP1): qHTS in cells in absence of CPT; DT40 Tdp1-/- hTDP1 cells, no CPT, ATP luminescence, 48 h; Potency, µM (titrated, usually from 46.2 µM), inactives show at the highest dose activity change, negative = growth inhibition, usual class: inhibitors; actives 15% (n = 420,000); also: potency is read from the fitted curve at half-maximal effect; % is scaled to controls: 0 for no effect and ±100 for the full control effect; nearly all actives have a fitted effect of over 55% in size
#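 Compound effects on proliferation are scored in DT40 Tdp1-/-;hTDP1 cells in the absence of CPT. ATP levels (CellTiter-Glo luminescence) are recorded after a ≥48 hr, 37 °C incubation.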
# TGFb inhibitor: qHTS for Inhibitors of TGF-b; HepG2 CAGA-GFP TGF-b/SMAD3 reporter, GFP fluorescence, 18 h; TGF-beta stimulated, 500 pg/mL final; Potency, µM (highest dose often 46.1 µM), without a hit: top-dose activity, negative = inhibition, usual class: inhibitors; actives 1.2% (n = 410,000); also: potency is read from the fitted curve at half-maximal effect; % is scaled to controls: 0 for no effect and ±100 for the full control effect; nearly all actives have a fitted effect of over 65% in size
#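 TGF-beta reporter screen: HEPG2 CAGA-GFP, 1% FBS, 500 pg/mL TGF-beta final, 18 h; per-cell GFP summed per well; curves fitted and categorized by class.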
# TDP1 inh: qHTS Assay for Inhibitors of Tyrosyl-DNA Phosphodiesterase (TDP1). Potency, µM (series often up to 130 µM), without a hit: at the highest dose activity change, negative = inhibition, usual class: inhibitors. actives 0.28% (n = 350,000). recombinant TDP1, AlphaScreen DNA substrate cleavage; also: potency is read from the fitted curve at half-maximal effect; % is scaled to controls: 0 for no effect and ±100 for the full control effect; nearly all actives have a fitted effect of over 40% in size
# Target sequence (Q9NUW8 whole entry, looked up): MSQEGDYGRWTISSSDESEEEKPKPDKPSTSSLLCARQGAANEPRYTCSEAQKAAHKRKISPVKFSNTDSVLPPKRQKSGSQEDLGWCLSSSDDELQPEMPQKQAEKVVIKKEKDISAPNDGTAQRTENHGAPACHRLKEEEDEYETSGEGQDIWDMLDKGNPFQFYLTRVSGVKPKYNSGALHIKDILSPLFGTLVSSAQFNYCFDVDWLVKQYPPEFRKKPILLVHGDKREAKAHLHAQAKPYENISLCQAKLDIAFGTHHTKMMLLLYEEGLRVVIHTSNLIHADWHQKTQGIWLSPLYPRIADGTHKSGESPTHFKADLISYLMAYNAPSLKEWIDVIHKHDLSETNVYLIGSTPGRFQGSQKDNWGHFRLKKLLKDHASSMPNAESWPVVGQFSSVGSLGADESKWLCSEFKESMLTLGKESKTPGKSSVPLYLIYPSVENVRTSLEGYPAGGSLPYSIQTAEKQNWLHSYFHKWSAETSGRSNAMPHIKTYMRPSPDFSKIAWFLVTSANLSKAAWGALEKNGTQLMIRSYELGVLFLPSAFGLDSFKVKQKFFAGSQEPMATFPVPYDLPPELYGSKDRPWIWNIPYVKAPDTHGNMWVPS
#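 Steps: enzyme plus compound, 15 min RT; add biotin/phosphotyrosine-FITC oligonucleotide (15 nM final), react 5 min; add donor/acceptor beads (10 ug/ml final), 10 min; read AlphaScreen. Tdp1 at 1 nM final.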
# * hit, by the source's call; ? = inconclusive; · = not tested or not shown; [ ] = remark or other dose. In the library only some 19% were active in any assay of this set; here they are far more common. Unless noted, calls follow the shape of the dose curve; as a rule, active = well fitted curve in the direction sought with a large enough effect; inconclusive = small, poorly fitted or top-dose-only effect, or another doubt; inactive = no such curve, though single readings can be large; an effect the other way counts as inactive or inconclusive.
SMILES,DT40 TDP1 CPT,IL1B secr inh,HepG2 viability,DT40 TDP1 no CPT,TGFb inhibitor,TDP1 inh
CCNC(C)Cc1cccc(C(F)(F)F)c1 (stereo not drawn),2%,·,·,-15%,·,2%
O=C(NC1CCCCC1)Oc1cc2oc(=O)sc2cc1Cl,-17%,23,-34%,15µM*,?,-5%
C[C@H]1C[C@H]2[C@@H]3CCC4=CC(=O)C=C[C@]4(C)[C@@]3(F)[C@@H](O)C[C@]2(C)[C@@]1(O)C(=O)CCl,-97%,·,·,0.053µM*,·,·
COc1ccc(CN2C(=O)NC(=O)/C(=C\c3cc(OC)c(OC)c(OC)c3)C2=O)cc1,18µM*,-16,-18%,?,-17%,5%
CC(=O)OC1CC[C@]2(C#N)[C@H]3CC[C@]4(C)[C@H](C5C=CC(=O)O5)CCC4(O)C3CCC2(O)C1 (stereo partly drawn),?,-23,10µM*,?,-26%,·
O=C(NCCOCCn1c(=O)oc2ccccc21)Nc1ccc(F)cc1F,10µM*,·,-25%,12µM*,?,5%
COc1ccc([C@@H]2COc3c(ccc4c3C=CC(C)(C)O4)C2)c(OC)c1,2%,-10,-6%,6%,6%,·
CC1N(C)c2cc(NC(=O)c3ccco3)c(P(=O)(Nc3ccc([N+](=O)[O-])cc3)N3CCOCC3)cc2C1(C)C (stereo not drawn),4.6µM*,-55*,-37%,5.2µM*,?,7%
CCOC(=O)C1(c2ccccc2)CCN(CCc2ccc(NC(=O)CCC(=O)O)cc2)CC1,36%,3,1%,4%,8%,·
O=C(Oc1ccc(Cl)c2cccnc12)N1CCCCCC1,-13%,1,-28%,-17%,?,7%
COc1ccc(C(=O)Cn2c(NCCCl)nc3ccccc32)cc1,21µM*,-2,1%,-26%,10%,8%
CC(C)S(=O)(=O)N1Cc2ccccc2-n2nncc2C1,-1%,-2,0%,10%,6%,·
CCCCOC(=O)N(C)SN(C)C(=O)Oc1cccc2c1OC(C)(C)C2,·,·,·,·,·,-4%
O=C1NC(=O)N(c2ccc(Cl)cc2)C(=O)/C1=C/c1coc2ccc(O)cc2c1=O,15µM*,?,-24%,15µM*,?,·
CCCCn1c(N)c(C(=O)OCCOC)c2nc3ccccc3nc21,3%,·,-9%,-26%,-24%,·
Cc1cc(C)c2c(ccc3cccc[n+]32)c1,?,-61*,-13%,21µM*,-27%,·
O=C1C(Cl)=CC(=Nc2ccc(O)cc2)C=C1Cl,1.3µM*,?,-27%,2.6µM*,?,6%[56.1 µM]
CN1C(C(=O)NCc2cccc(C(F)(F)F)c2)CC2Cn3c(nc4cc5ccccc5cc43)C21 (stereo not drawn),?,-7,-27%,18µM*,?,0%
Cc1ccccc1NC(=O)c1cc(-c2ccccc2)n(CCCN2CCOCC2)c1C,-2%,-5,10%,0%,3%,5%
Cc1cc(OCC(=O)N2CCCN(C)CC2)ccc1Cl,-2%,-10,-14%,0%,-11%,1%
CN1CCC2=C[C@@H](O)[C@@H]3OC(=O)c4cc5c(cc4C3C21)OCO5 (stereo partly drawn),-25%[9.04 µM],·,·,-26%[9.04 µM],·,2%
CCN(c1ccccc1)S(=O)(=O)c1ccc(C(=O)NCC(c2ccccc2OC)N2CCCC2)cc1 (stereo not drawn),?,6,-13%,?,-10%,·
COc1ccc(-c2cc(=NCCC(=O)O)c3cc(C)ccc3o2)cc1,-2%,-58*,-29%,-27%,5%,2%
COC(=O)C1=C(c2cc3ccccc3s2)C[C@@H]2CC[C@H]1N2C(=O)N1CCOCC1,9.2µM*,30,-7%,7.3µM*,?,·
C[C@@H]1CN([C@@H](C)CO)C(=O)c2c(c3ccccc3n2C)-c2ccccc2CO[C@H]1CN(C)C(=O)[C@H](C)c1ccccc1,16µM*,-14,-35%,18µM*,?,·
SMILES,DT40 TDP1 CPT,IL1B secr inh,HepG2 viability,DT40 TDP1 no CPT,TGFb inhibitor,TDP1 inh
C[C@]12CCC3C(CC[C@H]4C[C@@H](O)CC[C@]34C)C1=CC[C@@H]2O (stereo partly drawn),-27%,21,2%,?,14%,·
[O-][N+](=Nc1ccccc1)c1ccccc1,?,·,·,?,·,4%
CC1CC(C)CN(S(=O)(=O)c2ccc3c(c2)oc(=O)n3CC(=O)NCc2cccnc2)C1 (stereo not drawn),?,-14,-24%,?,-21%,6%
O=C(CCCOc1ccc(Cl)cc1Cl)Nc1cc(S(=O)(=O)N2CCOCC2)ccc1N1CCOCC1,?,?,3%,?,?,·
CC[C@@H]1/C=C/C=C/C[C@H](C)[C@@H](O)[C@](C)(O)C(=O)[C@H](C)[C@@H](O)[C@H](C)C(=O)[C@H](C)[C@@H](O)[C@H](C)/C=C/C(=O)O[C@H]2[C@@H](C)[C@@H](CC1)O[C@@]1(CC[C@@H](C)[C@@H](C[C@H](C)O)O1)[C@@H]2C,·,·,·,·,·,13%
O=P(c1ccccc1)(c1ccccc1)N1CC2(CC2)CC(O)(c2ccccc2)C1 (stereo not drawn),·,·,·,·,·,3%
COc1ccc(N2C(=O)/C(=C/c3ccc(N(C)C)o3)C(=O)NC2=S)cc1,-18%,-2,15%,-5%,32%,·
COc1cccc(NP(=O)(Oc2ccc(Cl)cc2)Oc2ccc(Cl)cc2)c1,?,?,-52%,23µM*,?,-5%
Cc1ccc(C(C)(C)NC(=O)C2CCC(=O)N(C3CCCCCC3)C2)cc1 (stereo not drawn),?,17,2%,-10%,-16%,3%
CCn1c(O)c(N=Nc2ccc(S(=O)(=O)N3CCOCC3)cc2)c(=O)n(CC)c1=S,-13%,-84*,-44%,-1%,-12%,4%
CC(C)OP(=O)(OC(C)C)C(NC(=O)c1ccccc1Br)C(N)=O (stereo not drawn),21%,22,-30%,1%,-1%,8%
CN1C(=O)C(=Cc2ccccc2OCCOc2ccc([N+](=O)[O-])cc2)C(=O)N(C)C1=O,?,3,-17%,23µM*,-1%,-11%
C[S@@](=O)CCCCN=C=S,·,·,·,·,·,4%
CCCCn1nnnc1C(C1CC1)N1CCC2(CC1)C(=O)NCN2c1ccccc1 (stereo not drawn),?,3,-1%,?,?,·
